The list is not random: actives were taken first. Their share in the collection is about 3.1%.
VDR inhibitor: vitamin D3 receptor (human) inhibition; AID 504847; hit rate 0.93% among 400,000; P11473; VDR-SRC2-3 peptide fluorescence polarization, 2 h; Potency, µM, usual class: inhibitors
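Two reagent solutions held at 4 deg C in the dark were dispensed, compounds pinned at 23 nl, and the mixture incubated 2 h at room temperature. Read-out: fluorescence polarization of VDR–SRC2-3 peptide binding.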
S-ASM inh: human S-ASM enzyme inhibition. P17405. placental ASM, HMU-PC fluorogenic substrate, 60 min. Potency, µM (highest dose often 57.5 µM), most hits filed as inhibitors. hit rate 0.006% among 340,000. AID 504937
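Human placenta-derived ASM enzyme was preincubated with compound for 10 minutes at room temperature, then given fluorogenic substrate HMU-PC0 (9 uM final) for 60 minutes at 37 °C; a pH 10 stop preceded fluorescence reading at Ex 386/Em 447 nm.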
Tb PFK block: T. brucei PFK enzyme inhibition; O15648; T. brucei PFK, ADP-Glo luminescence; Potency, µM (doses to about 57.5 µM), most hits filed as inhibitors; hit rate 0.17% among 330,000; AID 485367; further: nearly all actives have a fitted effect of over 60% in size
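Compounds were pin-transferred as a titration series up to 57 uM into substrate buffer (0.5 mM F6P, 0.1 mM ATP, pH 8.0), then 1.25 nM PFK was added and reactions ran 45 min before ADP-Glo detection.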
TDP1 block: TDP1 (human) enzyme inhibition | recombinant TDP1, AlphaScreen DNA substrate cleavage | Potency, µM (highest dose often 130 µM), most hits filed as inhibitors | hit rate 0.28% among 350,000 | AID 485290; further: nearly all actives have a fitted effect of over 40% in size
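Recombinant E. coli-expressed Tdp1 (1 nM) preincubated with compound 15 min at RT, then 5'-biotin/3'-phosphotyrosine-FITC DNA substrate (15 nM) added for 5 min. AlphaScreen beads (10 ug/ml) added, 10 min RT; tyrosine-FITC cleavage read as signal loss.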
Pin1 inh: inhibitors of human Pin1. Q13526. Pin1 FP peptide displacement, HiFluor488, 10 min. Potency, µM (series often up to 115 µM), actives largely listed as inhibitors. hit rate 0.009% among 390,000. AID 504891; active means well fitted inhibition curve with a large enough effect in the polarisation, with a control signal flat, not every such curve was filed as active; inconclusive means small, poorly fitted or top-dose-only effect, or effect the other way, or a change in a side signal; inactive means no such curve, though single readings can be large or run the other way; the % refers to the polarisation
PLK1 PBD block: blocks phosphopeptide binding to human PLK1 polo-box domain | P53350 | hit rate 2.8% among 360,000 | Plk1 PBD binding of FITC phosphopeptide, fluorescence polarization | AID 720504 | Potency, µM, most hits filed as inhibitors; further: series mostly up to about 57 µM; nearly all actives have a fitted effect of over 65% in size
Target sequence (P53350 whole entry, looked up, the tested form may be a part): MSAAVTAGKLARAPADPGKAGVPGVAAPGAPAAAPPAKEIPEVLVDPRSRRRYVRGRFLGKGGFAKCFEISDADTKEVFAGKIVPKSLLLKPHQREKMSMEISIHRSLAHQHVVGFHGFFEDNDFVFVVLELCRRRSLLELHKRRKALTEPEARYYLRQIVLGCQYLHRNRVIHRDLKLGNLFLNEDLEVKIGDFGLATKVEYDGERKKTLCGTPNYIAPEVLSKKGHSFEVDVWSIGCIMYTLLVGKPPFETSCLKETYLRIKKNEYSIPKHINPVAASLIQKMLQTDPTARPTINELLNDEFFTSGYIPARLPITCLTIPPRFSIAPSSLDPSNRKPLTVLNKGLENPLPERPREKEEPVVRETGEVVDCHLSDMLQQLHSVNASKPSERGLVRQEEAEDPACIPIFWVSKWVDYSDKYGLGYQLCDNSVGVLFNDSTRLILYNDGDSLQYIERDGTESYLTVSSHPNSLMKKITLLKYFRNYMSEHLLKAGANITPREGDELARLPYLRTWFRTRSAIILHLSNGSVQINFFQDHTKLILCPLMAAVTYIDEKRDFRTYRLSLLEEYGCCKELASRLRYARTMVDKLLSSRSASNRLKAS
A number is an active result; [ ] = another dose, or the depositor's remark. Unless noted, the call rests on the fitted dose curve; in most records, active means well fitted curve in the direction sought with a large enough effect; inconclusive means small, poorly fitted or top-dose-only effect, or another doubt; inactive means no such curve, though single readings can be large; an effect the other way counts as inactive or inconclusive.

How did C[N+](C)(C)C/C=C1/COCO1 do in these assays?
VDR inhibitor: inactive; S-ASM inh: inactive; Tb PFK block: inactive; TDP1 block: inactive; Pin1 inh: inactive; PLK1 PBD block: 3.36µM

How did COc1cccc(C(=O)NCCSCc2c(F)cccc2Cl)c1 do in these assays?
VDR inhibitor: inconclusive; S-ASM inh: inactive; Tb PFK block: inactive; Pin1 inh: inactive; PLK1 PBD block: 21.2µM

Results for COc1ccc(N=C2NC(=O)/C(=C\C=C\c3ccco3)S2)cc1 ?
VDR inhibitor: inactive; S-ASM inh: inactive; Tb PFK block: inactive; TDP1 block: inactive; Pin1 inh: inconclusive; PLK1 PBD block: 21µM

What do the screens show for `CC12CCC(c3c1nc1ccccc1[n+]3[O-])C2(C)C` (stereo unspecified)?
VDR inhibitor: 71µM; S-ASM inh: inactive; Tb PFK block: inactive; TDP1 block: inactive; Pin1 inh: inactive; PLK1 PBD block: 19µM

What do the screens show for `CN=c1scc(-c2cccs2)n1/N=C/c1ccc(O)c(O)c1O`?
VDR inhibitor: inconclusive; S-ASM inh: inactive; Tb PFK block: inactive; TDP1 block: inactive; Pin1 inh: inconclusive; PLK1 PBD block: 6.7µM

What do the screens show for `Cc1cc(OCc2cc(C(=O)N(C)CC3CCOCC3)no2)cc(C)c1Cl`?
VDR inhibitor: inconclusive; S-ASM inh: inactive; Tb PFK block: inactive; TDP1 block: inactive; Pin1 inh: inactive; PLK1 PBD block: 27µM

Results for O=C(O)C1C2C=CC(C2)C1C(=O)NCc1ccco1 (stereo unspecified) ?
VDR inhibitor: inactive; S-ASM inh: inactive; Tb PFK block: inactive; TDP1 block: inactive; Pin1 inh: inactive; PLK1 PBD block: inactive

How did COc1cc(/C=C2/C(=O)N(c3ccc(C)c(C)c3)N=C2C)cc([N+](=O)[O-])c1O do in these assays?
VDR inhibitor: inactive; S-ASM inh: inactive; Tb PFK block: inactive; Pin1 inh: inactive; PLK1 PBD block: inactive

What do the screens show for `Cc1ccccc1NC(=O)c1ccc(-c2ccc(Cl)cc2Cl)o1`?
VDR inhibitor: inactive; S-ASM inh: inactive; Tb PFK block: inactive; TDP1 block: inactive; Pin1 inh: inactive; PLK1 PBD block: inactive

What do the screens show for `O=C(/C(=C/c1ccccc1)n1cncn1)c1ccc(Cl)cc1Cl`?
VDR inhibitor: 20µM; S-ASM inh: inactive; Tb PFK block: inactive; TDP1 block: inactive; Pin1 inh: inactive; PLK1 PBD block: 19µM

What do the screens show for `Cc1[nH][nH]c(=O)c1C(c1ccc([N+](=O)[O-])cc1)c1c(C)[nH][nH]c1=O`?
VDR inhibitor: inconclusive; S-ASM inh: inactive; Tb PFK block: inactive; TDP1 block: inactive; Pin1 inh: inactive; PLK1 PBD block: 26.7µM

What do the screens show for `COc1cc(OC)cc(C(=O)N[C@H](C(=O)OCC(=O)c2ccc3c(c2)NC(=O)CO3)C(C)C)c1`?
VDR inhibitor: inactive; S-ASM inh: inactive; Tb PFK block: inactive; TDP1 block: inactive; Pin1 inh: inactive; PLK1 PBD block: inactive

How did Cc1cc(C)cc(OCC(=O)NN2C(=O)c3ccccc3C2=O)c1 do in these assays?
VDR inhibitor: inconclusive; S-ASM inh: inactive; Tb PFK block: inactive; TDP1 block: inactive; Pin1 inh: inactive; PLK1 PBD block: inactive

How did O=C(O)c1ccc(CSc2nc(-c3ccc(Cl)cc3)cc(C(F)(F)F)n2)cc1 do in these assays?
VDR inhibitor: inactive; S-ASM inh: inactive; Tb PFK block: inactive[0.46 µM]; TDP1 block: inactive; Pin1 inh: inactive; PLK1 PBD block: 21µM

Results for COc1ccc(/C=C/C(=O)NC(=S)Nc2ccc(S(=O)(=O)Nc3cc(OC)ncn3)cc2)cc1 ?
VDR inhibitor: inactive; S-ASM inh: inactive; Tb PFK block: inactive; Pin1 inh: inactive; PLK1 PBD block: inconclusive

How did O=C(/C=C/c1ccc([N+](=O)[O-])cc1)c1ccco1 do in these assays?
VDR inhibitor: inactive; S-ASM inh: inactive; Tb PFK block: inactive; Pin1 inh: inactive; PLK1 PBD block: inactive

What do the screens show for `CCOc1ccc(C(=O)NC(=S)Nc2ccc(N3CCCCC3)cc2)cc1[N+](=O)[O-]`?
VDR inhibitor: inconclusive; S-ASM inh: inactive; Tb PFK block: inactive; TDP1 block: inactive; Pin1 inh: inactive; PLK1 PBD block: 5.97µM

Results for CCc1nc(SC)ncc1C(=O)N1CCN(c2cc(C)ccc2C)CC1 ?
VDR inhibitor: inactive; TDP1 block: inactive; Pin1 inh: inactive

How did CN(C)c1ncc(C2=C(Cl)C(=O)C(N3CCCC3)=C(Cl)C2=O)s1 do in these assays?
VDR inhibitor: 28µM; S-ASM inh: inactive; Pin1 inh: inconclusive; PLK1 PBD block: 7.5µM

Results for CC1CCC(NC(=O)C2(C)Cc3ccccc3C(=O)N2Cc2ccccc2Cl)CC1 (stereo unspecified) ?
VDR inhibitor: inactive; TDP1 block: inactive; Pin1 inh: inactive

Results for COc1ccc(-c2csc(N3CCC(C(N)=O)CC3)n2)cc1OC ?
Pin1 inh: inactive

Results for COC(=O)c1ccc(NC(=O)C(=O)NCC2CCCO2)cc1 (stereo unspecified) ?
VDR inhibitor: inactive; S-ASM inh: inactive; Tb PFK block: inactive; TDP1 block: inactive; Pin1 inh: inactive; PLK1 PBD block: 29.9µM

Results for COc1ccc(N2CC(O)=C(c3nc(C)cs3)C2=N)cc1 ?
VDR inhibitor: inactive; S-ASM inh: inactive; Tb PFK block: inactive; TDP1 block: inactive; Pin1 inh: inactive; PLK1 PBD block: inactive

How did Cc1onc(-c2ccccc2Cl)c1C(=O)Nc1sc2c(c1C#N)CCC2 do in these assays?
VDR inhibitor: inactive; S-ASM inh: inactive; Tb PFK block: inactive; TDP1 block: inactive; Pin1 inh: inconclusive; PLK1 PBD block: 27µM

How did O=C1COc2ccc(C(=O)CCl)cc2N1 do in these assays?
VDR inhibitor: inactive; S-ASM inh: inactive; Tb PFK block: inactive; TDP1 block: inactive; Pin1 inh: inactive; PLK1 PBD block: 1.89µM

What do the screens show for `C[C@H](N)C(=O)NCC(=O)N[C@H]1CSSC[C@@H](C(=O)O)NC(=O)[C@H](CO)NC(=O)[C@H]([C@@H](C)O)NC(=O)[C@H](Cc2ccccc2)NC(=O)[C@H]([C@@H](C)O)NC(=O)[C@H](CCCCN)NC(=O)[C@@H](Cc2c[nH]c3ccccc23)NC(=O)[C@H](Cc2ccccc2)NC(=O)[C@H](Cc2ccccc2)NC(=O)[C@H](CC(N)=O)NC(=O)[C@H](CCCCN)NC1=O`?
VDR inhibitor: inactive; TDP1 block: inactive

What do the screens show for `CC1=C(C(=O)Nc2ccccc2C)C(c2ccccn2)n2nc(SCc3ccccc3F)nc2N1` (stereo unspecified)?
VDR inhibitor: inactive; TDP1 block: inactive; Pin1 inh: inactive

What do the screens show for `COc1ccc(CNC(=O)c2cnc(N3CCCC3)nc2C)cc1`?
VDR inhibitor: inactive; TDP1 block: inactive; Pin1 inh: inactive

How did COc1cc(-c2nnc3sc(-c4ccncc4)nn23)cc(OC)c1OC do in these assays?
VDR inhibitor: inactive; S-ASM inh: inactive; Pin1 inh: inactive; PLK1 PBD block: 12µM

Bioassay records: PubChem BioAssay, National Center for Advancing Translational Sciences (NCATS)
